Inconclusive results are not listed. Some structures have more than one record in an assay (separate samples or runs), and their calls can disagree. Calls of active or inactive are those of the source. Rule for the calls: active = hit-call score of the fitted dose curve at least 0.9, where 1 is the maximum; inconclusive = response in the unintended direction; inactive = score below 0.9. Peptide text beside a SMILES is read from it.

Assay [1] is described as follows: ACEA_AR_agonist_AUC_viability: ACEA Biosciences xCELLigence Real-Time Cell Analysis on Androgen Receptor Agonism for Viability (AID 2283775).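 For AC50: viability read 80 hours after compound addition.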 The method in brief: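 Read-out is area under the impedance curve at 80 h post-dose in 22Rv1 cells, with DMSO as baseline and signal loss taken as reduced viability. Compounds ran in duplicate from 100 uM final.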
Assay [2] in a line: ACEA_AR_antagonist_AUC_viability: ACEA Biosciences xCELLigence Real-Time Cell Analysis on Androgen Receptor Antagonism for Viability (AID 2283776).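 Note: area under impedance growth curve at 80 h after dosing as viability; hits lower the growth signal relative to DMSO meaning cytotoxicity.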 The method in brief: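 22Rv1 human prostate cancer cells were seeded on electrode plates, monitored overnight, then exposed to eight 1:4 dilutions from 100 uM final. Impedance-based growth kinetics at 80 h gave an AUC viability endpoint normalized to DMSO.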

Assay [3] can be described thus: ACEA_ER_AUC_viability: ACEA Biosciences xCELLigence Real-Time Cell Analysis on Estrogen Receptor Agonism for Viability (AID 2283782).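 Note: continuous compound exposure with impedance area under curve over 80 h; hit means loss of impedance signal meaning reduced cell growth or viability.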 The method in brief:
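T-47D human breast cells in phenol red-free RPMI1640 with 10% charcoal-stripped FBS were dosed with an 8-point 1:4 dilution series from 100 uM top final concentration, in duplicate. Impedance-based growth was followed for 80 h; AUC analysed versus DMSO.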

Assay [4] has as its system zebrafish Estrogen Receptor (ESR2B), gene 317733. Description: ATG_zfER2b_XSP1: Attagene TRANS-FACTORIAL Multi-Species (XSP1) HepG2 Assay for zebrafish Estrogen Receptor (ESR2B) (AID 2283773). The method in brief: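 HepG2 cells transiently transfected with multiple GAL4-UAS reporter units expressing chimeric zebrafish ER2b-Gal4; 24 h chemical exposure with 3 nM 6-alpha-fluorotestosterone present. Reporter mRNA measured by RT-PCR and capillary electrophoresis; gain of signal fitted versus DMSO.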

Assay [5] relates to frog Estrogen Receptor (ESR2), gene 100174814. The experiment in a line: ATG_frER2_XSP1: Attagene TRANS-FACTORIAL Multi-Species (XSP1) HepG2 Assay for frog Estrogen Receptor (ESR2) (AID 2283774). The essentials: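 HepG2 cells transiently transfected with GAL4-UAS multiplexed reporter units expressing chimeric NR-Gal4 proteins; reporter mRNA measured 24 h after dosing by RT-PCR, FAM labeling, HpaI digestion and capillary electrophoresis. Gain-of-signal relative to DMSO; 3 nM 6-alpha-fluorotestosterone present.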

The subject of assay [6] is frog Estrogen Receptor (ESR1), gene 398734. Description: ATG_frER1_XSP1: Attagene TRANS-FACTORIAL Multi-Species (XSP1) HepG2 Assay for frog Estrogen Receptor (ESR1) (AID 2283777). The method in brief: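 Read-out: fluorescent reporter mRNA via RT-PCR, HpaI digestion and capillary electrophoresis, after 24 h chemical exposure of transiently transfected human HepG2 cells expressing exogenous NR-Gal4 chimeras. DMSO served as baseline for positive-direction fitting.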

Assay [7] deals with zebrafish Estrogen Receptor (ESR2A), gene 317734. Description: ATG_zfER2a_XSP1: Attagene TRANS-FACTORIAL Multi-Species (XSP1) HepG2 Assay for zebrafish Estrogen Receptor (ESR2A) (AID 2283778). The essentials: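 HepG2 cells transiently transfected with multiplexed GAL4-UAS reporter units and chimeric NR-GAL4 receptors; 24 h compound exposure with 3 nM 6-alpha-fluorotestosterone present. Reporter mRNA quantified by RT-PCR and capillary electrophoresis, gain-of-signal fitted relative to DMSO.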

Assay [8] addresses chicken Estrogen Receptor (ESR1), ESR1 (gene 396099) (UniProt P06212). The experiment in a line: ATG_chERa_XSP1: Attagene TRANS-FACTORIAL Multi-Species (XSP1) HepG2 Assay for chicken Estrogen Receptor (ESR1) (AID 2283779). The method in brief:
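HepG2 cells transiently transfected with multiplexed GAL4-UAS reporter units expressing chimeric NR-Gal4 proteins; 3 nM 6-alpha-fluorotestosterone present. Reporter mRNA measured 24 h after dosing by RT-PCR, FAM labelling, HpaI digest and capillary electrophoresis; gain of signal versus DMSO.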

Assay [9] concerns the target Estrogen receptor (Homo sapiens) (UniProt P03372). The experiment in a line: ATG_hERa_XSP1: Attagene TRANS-FACTORIAL Multi-Species (XSP1) HepG2 Assay for human Estrogen Receptor (ESR1) (AID 2283780). The method in brief: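 HepG2 cells transiently transfected with GAL4-UAS reporter units and chimeric NR-Gal4 constructs; 24 h after dosing, reporter mRNA quantified by RT-PCR and capillary electrophoresis. Medium contained 3 nM 6-alpha-fluorotestosterone; activity fitted as gain-of-signal versus DMSO.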

In assay [10] the test system is turtle Estrogen Receptor (ESR1), gene 101933533. The experiment in a line: ATG_trERa_XSP1: Attagene TRANS-FACTORIAL Multi-Species (XSP1) HepG2 Assay for turtle Estrogen Receptor (ESR1) (AID 2283781). The method in brief:
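HepG2 cells transiently transfected with GAL4-UAS reporter units and chimeric NR-Gal4 constructs, dosed for 24 h with 3 nM 6-alpha-fluorotestosterone present. Reporter mRNA was quantified by RT-PCR, fluorescent labelling and capillary electrophoresis, with gain of signal fitted relative to DMSO.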

Sequence of Estrogen receptor (Homo sapiens) (P03372 whole entry, looked up, the tested form may be a part): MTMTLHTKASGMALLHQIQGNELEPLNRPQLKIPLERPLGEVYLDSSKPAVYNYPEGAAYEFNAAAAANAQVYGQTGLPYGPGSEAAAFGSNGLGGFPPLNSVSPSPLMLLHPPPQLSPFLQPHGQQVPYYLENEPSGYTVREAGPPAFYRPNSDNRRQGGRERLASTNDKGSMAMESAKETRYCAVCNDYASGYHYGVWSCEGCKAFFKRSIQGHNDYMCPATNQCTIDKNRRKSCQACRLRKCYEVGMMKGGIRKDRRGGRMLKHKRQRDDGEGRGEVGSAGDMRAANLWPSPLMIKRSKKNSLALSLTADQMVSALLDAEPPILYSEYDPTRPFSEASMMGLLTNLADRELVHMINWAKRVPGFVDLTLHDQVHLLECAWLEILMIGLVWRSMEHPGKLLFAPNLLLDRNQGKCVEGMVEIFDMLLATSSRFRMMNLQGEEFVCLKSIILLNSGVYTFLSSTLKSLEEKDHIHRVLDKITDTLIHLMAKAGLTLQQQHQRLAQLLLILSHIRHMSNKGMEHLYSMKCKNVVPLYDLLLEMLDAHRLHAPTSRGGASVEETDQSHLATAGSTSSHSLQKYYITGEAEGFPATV
Sequence of chicken Estrogen Receptor (ESR1), ESR1 (gene 396099) (P06212 whole entry, looked up, the tested form may be a part): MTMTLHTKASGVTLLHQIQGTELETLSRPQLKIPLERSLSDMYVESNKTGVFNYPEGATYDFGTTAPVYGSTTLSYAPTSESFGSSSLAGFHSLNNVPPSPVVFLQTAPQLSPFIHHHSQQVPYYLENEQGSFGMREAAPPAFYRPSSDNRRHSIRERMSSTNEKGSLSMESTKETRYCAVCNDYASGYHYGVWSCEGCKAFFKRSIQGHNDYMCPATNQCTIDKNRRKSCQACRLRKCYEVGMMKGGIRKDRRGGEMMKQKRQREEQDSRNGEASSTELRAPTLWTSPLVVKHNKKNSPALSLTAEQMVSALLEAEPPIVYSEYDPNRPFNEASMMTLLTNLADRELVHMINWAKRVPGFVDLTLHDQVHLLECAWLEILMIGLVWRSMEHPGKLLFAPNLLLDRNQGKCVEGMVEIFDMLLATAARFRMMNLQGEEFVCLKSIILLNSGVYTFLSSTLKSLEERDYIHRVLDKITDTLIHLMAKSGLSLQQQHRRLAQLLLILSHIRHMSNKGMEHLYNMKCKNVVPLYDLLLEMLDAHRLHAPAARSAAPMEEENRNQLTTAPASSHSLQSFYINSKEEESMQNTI

What is called AC50 is the concentration at which the activity in the assay is half-maximal. For the compound `CN(C)c1ccc2nc3ccc(=[N+](C)C)cc-3sc2c1`, the AC50 in assay [1] is 20.4 µM (active); in assay [2], 9.9 µM (active); in assay [3], 16.5 µM (active).

In the case of `CC(=O)OC1CCCCC1C(C)(C)C` (centres undefined), the compound was called inactive in [1] and in assay [2].

For `Cc1c(C(=O)c2c[nH]n(C)c2=O)ccc(S(C)(=O)=O)c1C1=NOCC1`, the compound was classed as inactive in assay [1] and in assay [2].

Consider `CC(C)(C)C1CCC(=O)CC1`, for which the compound was classed as inactive in [1], in [2] and in [3].

For `CCCCCCCCCC[N+](C)(CCCCCCCCCC)CCC[Si](OC)(OC)OC`, the AC50 in assay [1] is 5.04 µM (active); in assay [2], 16.1 µM (active); in assay [3], 17 µM (active).

Regarding `CC12CCC(CC1)C(C)(C)O2`, the compound was classed as inactive in assay [1].

For the compound `O=C(O)CC(C(=O)O)S(=O)(=O)O` (centres undefined), the compound was called inactive in [1] and in assay [2].

On to `C=C1C[C@H]2[C@@H]3C=C(C)C4=CC(=O)CC[C@]4(C)[C@H]3CC[C@]2(C)[C@@]1(OC(C)=O)C(C)=O`, for which the call in assay [1] and in [2] was inactive.

In the case of `CCCCNS(=O)(=O)c1ccc(C)cc1`, the compound was classed as inactive in [1].

For `CC(C)(C)NC(=O)[C@H]1CC[C@H]2[C@@H]3CC[C@H]4NC(=O)C=C[C@]4(C)[C@H]3CC[C@]12C`, the AC50 is 67.2 µM (active) in assay [4], 38.1 µM (active) in [5], 78 µM (active) in assay [1] and 50 µM (active) in [2]. Besides, the outcome in assay [1], in assay [2], in [6], in assay [7], in [8] and in [9] was inactive. The compound was called inactive in assay [10].

Turning to `CCCCC(=O)O`, the result in [1] and in assay [2] was inactive.

As for `CCOC(=O)c1ccccc1C`, the compound was called inactive in [1] and in [2].

Turning to `CCC[Si](OC)(OC)OC`, the compound was classed as inactive in assay [1] and in assay [2].

For `N#Cc1ccc(C2CCCc3cncn32)cc1` (centres undefined), the outcome in assay [1] and in assay [2] was inactive.

Regarding `CN(C)Cc1cc(CN(C)C)c(O)c(CN(C)C)c1`, in [1], the AC50 is 4.16 µM (active).

As to `CCCCCCC=O`, the compound was called inactive in [1] and in assay [2].

Take `COC(=O)[C@H](Cc1ccccc1)NC(=O)[C@@H](N)CC(=O)O` (H-Asp-Phe-OMe): the outcome in [1] and in [2] was inactive.

On to `Cc1cc(C)n(CO)n1`, for which the outcome in assay [1], in assay [2] and in assay [3] was inactive.

Turning to `CCCCNC(=S)NCCCC`, in assay [1], the result was inactive.

Consider `CC(=O)OC(C)c1ccccc1` (centres undefined), for which the outcome in assay [1] and in [2] was inactive.

Regarding `CC1=CCC2CC1C2(C)C` (centres undefined), the compound was called inactive in assay [1].

Consider `COc1ccc(C(=O)c2ccccc2)c(O)c1`, for which the compound was classed as inactive in [1] and in assay [2].

In the case of `CCCCCCCCCC(C)=O`, the compound was classed as inactive in [1], in [2] and in [3].

Take `CCCCC(CC)COS(=O)(=O)O` (centres undefined): the result in assay [1] and in assay [2] was inactive.

For the compound `C1CNCCN1`, the outcome in assay [1], in assay [2] and in assay [3] was inactive.

For `CCCC(CC)c1ccccc1` (centres undefined), the compound was called inactive in assay [1], in assay [2] and in [3].

With `CCCCCCCCC(CO)CCCCCC` (centres undefined), the compound was called inactive in assay [1] and in assay [2]. For the same compound, in assay [3], the concentration at half-maximal activity (AC50) was 33.9 µM (active).

Consider `Cc1ccc([N+](=O)[O-])cc1N`, for which the result in assay [1] and in [2] was inactive.

As for `NC(=O)Nc1ccccc1`, the call in [1] and in assay [2] was inactive.

Take `CC1=CC=C(C(C)C)CC1`: in assay [1], the outcome was inactive.

Consider `CCCCOCCOC(=O)COc1ccc(Cl)cc1Cl`, for which the compound was called inactive in assay [1] and in assay [2].

With `O=C(OCCc1ccccc1)c1ccccc1`, the result in [1] and in [2] was inactive. Also, the AC50 in assay [3] was 85.9 µM (active).

`O=S(=O)(O)c1ccc(N=Nc2c(O)ccc3ccccc23)cc1`: the result in assay [1] and in [2] was inactive.

For `C=C[C@@]1(C)CC(=O)[C@]2(O)[C@@]3(C)[C@@H](O)CCC(C)(C)[C@@H]3[C@H](O)[C@H](OC(C)=O)[C@@]2(C)O1`, the concentration at half-maximal activity (AC50) in assay [1] is 6.78 µM (active). Moreover, in assay [2], the outcome was inactive.

As to `CO[Si](C)(C)OC`, the outcome in [1], in [2] and in assay [3] was inactive.

Take `COc1ccc(-c2coc3cc(O)cc(O)c3c2=O)cc1`: in [1], the result was inactive. In assay [2], the AC50 is 0.86 µM (active).

Take `CCc1cccc(C)c1N`: the compound was called inactive in [1] and in assay [2].

As to `CCCC=C(C=O)CC`, the compound was called inactive in assay [1] and in assay [3].

The values above are taken from PubChem BioAssay (EPA / NIEHS).
